Measurements as given in PubChem BioAssay AID720566 (Broad Institute, 2013).
Entries with a potency or affinity are not part of this list. Active and inactive are the calls of the source.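 The calls were made as follows: active = in all runs, an absorbance decrease of 25% or more of the average positive control decrease; inconclusive = runs conflict, with both active and inactive results; inactive = all runs inactive, opposite-direction effects included.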

What follows are compounds tested against Protein disulfide-isomerase A6 (Homo sapiens) (UniProt Q15084) (assay: inhibitors of ERp5-mediated insulin aggregation, dose response, biochemical, turbidity, absorbance 650 nm, cherry-picked samples (AID 720566;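 also: negative values mean less insulin aggregation so ERp5 inhibition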)). Conditions: Recombinant ERp5 insulin aggregation; series mostly up to 35 µM.
Chain of Protein disulfide-isomerase A6 (Homo sapiens) (Q15084 whole entry, looked up): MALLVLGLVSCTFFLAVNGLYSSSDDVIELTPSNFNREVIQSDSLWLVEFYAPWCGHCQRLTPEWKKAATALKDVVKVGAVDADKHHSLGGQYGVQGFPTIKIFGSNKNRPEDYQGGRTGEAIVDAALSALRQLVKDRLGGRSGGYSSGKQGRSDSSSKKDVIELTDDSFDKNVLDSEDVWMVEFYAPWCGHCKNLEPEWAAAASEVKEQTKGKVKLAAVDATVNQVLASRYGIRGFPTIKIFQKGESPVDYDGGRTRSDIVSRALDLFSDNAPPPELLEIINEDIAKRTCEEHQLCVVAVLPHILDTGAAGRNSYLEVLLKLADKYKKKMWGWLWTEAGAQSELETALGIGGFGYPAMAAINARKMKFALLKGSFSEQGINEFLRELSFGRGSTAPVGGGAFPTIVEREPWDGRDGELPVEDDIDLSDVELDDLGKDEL

outcome, inactive:
O=C(Nc1ccncc1)C1CC(=O)N(c2ccccc2)C1 (centres undefined)
CCC(=O)Nc1ccc2c(c1)C(=O)N(C)[C@H]1CC[C@@H](CC(=O)NCC3CC3)O[C@@H]1CO2
CCC1(CC)NC(=O)N(CC(=O)OC(C)C(=O)Nc2ccc(NC(C)=O)cc2)C1=O (centres undefined)
O=C(C[C@@H]1C[C@H]2c3cc(NS(=O)(=O)c4ccccc4)ccc3O[C@H]2[C@H](CO)O1)NC1CCCCC1
COc1ccc2c3c([nH]c2c1)[C@@H](CO)N(Cc1nccs1)CC31CN(C(=O)C2CCCC2)C1
COCC(=O)N(C)C[C@H]1Oc2cc(C#CC(C)(C)O)ccc2S(=O)(=O)N([C@@H](C)CO)C[C@@H]1C
C[C@@H]1CN([C@H](C)CO)C(=O)Cc2cc(NC(=O)c3ccncc3)ccc2O[C@H]1CN(C)S(=O)(=O)c1cn(C)cn1
CCN(CC)S(=O)(=O)c1ccc2c(c1)N(CC(=O)NCCN1CCOCC1)C(=O)CO2
C[C@H]1CN([C@@H](C)CO)C(=O)Cc2cc(NC(=O)Nc3cccc4ccccc34)ccc2O[C@H]1CN(C)Cc1ccc(C(F)(F)F)cc1
